Assay outcomes: PubChem BioAssay, several laboratories
Compounds with a hit are over-represented: about 2.3% of the library has one in this group of screens.
Rin1-Abl PPI inh = human Rin1-Abl interaction inhibition; hit rate 0.4% among 360,000; P00519+Q13671; inhibition, % at 7.35 µM; TR-FRET Rin1/Abl binding, biochemical; AID 588664; in the data active means inhibition above about 5%, passing the limit was not always enough
Rpn11 inh = Rpn11 (human) deubiquitinase inhibition; O00487; human 26S proteasome, Ub4-pepOG fluorescence polarization; 20S core pre-blocked with epoxomicin; inhibition, % at 20 µM; hit rate 0.59% among 360,000; AID 588493;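 active means inhibition at 20 µM, scaled to each plate's controls, above about 33%, limit read from the data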
Target sequence (O00487 whole entry, looked up): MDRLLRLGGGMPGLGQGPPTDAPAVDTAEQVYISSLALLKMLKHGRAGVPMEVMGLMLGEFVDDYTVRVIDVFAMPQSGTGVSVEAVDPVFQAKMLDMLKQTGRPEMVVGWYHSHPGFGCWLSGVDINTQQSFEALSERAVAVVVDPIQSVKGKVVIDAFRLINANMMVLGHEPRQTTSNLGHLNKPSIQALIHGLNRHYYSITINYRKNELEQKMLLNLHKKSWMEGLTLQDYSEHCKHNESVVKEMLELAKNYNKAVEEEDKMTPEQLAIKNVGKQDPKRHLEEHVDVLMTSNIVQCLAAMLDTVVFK
IDE inh = inhibits human insulin-degrading enzyme in HEK cells; P14735; FAbetaB cleavage, fluorescence polarization; inhibition, % at 5.59 µM; hit rate 0.41% among 320,000;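 active means percent inhibition above the average of all tested compounds plus 3 SD, set per screening campaign, cut at about 16% in these data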;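 further: IDE supplied by intact live HEK cells; FP after avidin binding of uncleaved biotin substrate so inhibition keeps polarization high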
IDE act = boosts human insulin-degrading enzyme activity in HEK cells; P14735; FAbeta-B cleavage, fluorescence polarization; 0% vehicle, 100% cell-free pure enzyme wells; activation, % at 5.96 µM; hit rate 0.073% among 340,000;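 active means activation above the mean of all tested compounds plus 3 SD, set per screening campaign, cut at about 17% in these data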
TPT1 inhibitor = C. albicans TPT1 enzyme inhibition; inhibition, % at 5 µM; recombinant caTPT1, FP RNA substrate dephosphorylation; AID 1962; hit rate 0.81% among 300,000;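 active means inhibition above the mean of all tested compounds plus 3 SD, set per screening campaign, cut at about 24% in these data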
Calb FLC = affects C. albicans growth with fluconazole; AID 1979; growth inhibition, % (test concentration not listed); C. albicans CaCi-2 (fluconazole-resistant clinical isolate) + fluconazole, Alamar Blue growth, 48 h; hit rate 0.57% among 300,000;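 active means growth inhibition above about 58% in most replicates, limit read from the data, passing the limit was not always enough; inconclusive means exactly half the replicates above a set limit; inactive means most replicates below a set limit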;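 further: all wells also contain fluconazole at 8 µg/ml as a sub-toxic cotreatment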
Rin1-Abl confirm = Rin1-Abl interaction inhibition confirmation. shares compounds with Rin1-Abl PPI inh. TR-FRET Rin1-Abl binding, purified proteins. inhibition, % at 7.35 µM. hit rate 49% among 1,300
GFP quench = quenches GFP fluorescence, counter-screen for Rin1-Abl inhibitors; shares compounds with Rin1-Abl PPI inh; inhibitors/quenchers counterscreen; inhibition, % at 6.75 µM; hit rate 8.5% among 1,300; AID 602125;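 further: ABL1-eGFP fusion protein alone without its partner RIN1-SBP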
GFP quench DR = counter-screen for Rin1-Abl inhibitors: GFP quenchers, dose response. shares compounds with Rin1-Abl PPI inh. GFP fluorescence interference/quenching counterscreen. IC50, µM. 230 tested, under 10 active. AID 602182; call rule not given here;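 further: ABL1-eGFP fusion protein alone without its RIN1 binding partner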
Hits are given with their value; - = inactive; ? = inconclusive; . = not tested or not shown; ! = not confirmed by another sample. Unless noted, no stated cut-off is given here; in the data, active means inhibition above about 6.5%; inactive means the rest.

SMILES	Rin1-Abl PPI inh	Rpn11 inh	IDE inh	IDE act	TPT1 inhibitor	Calb FLC	Rin1-Abl confirm	GFP quench	others
CC(C)c1ccccc1NC(=O)COC(=O)c1c2c(nc3ccccc13)CCN(Cc1ccccc1)C2	-	-	-	-	-	-	.	.
COc1ccc(-c2ccc(CCC(=O)O)n2CC(C)C)cc1	-	-	-	-	-	-	.	.
CC1Sc2ccc(S(=O)(=O)CCC(=O)N3CCN(c4cccc(Cl)c4)CC3)cc2NC1=O (stereo not drawn)	-	-	-	-	-	-	.	.
NC(=O)c1cccc(-c2ccnc3c2CC(C(=O)Nc2ccccc2)O3)c1 (stereo not drawn)	12	-	.	.	.	.	8.6	-
Cn1c(=O)c2c(nc(CN3CCN(C(=O)c4ccco4)CC3)n2Cc2cccc(Cl)c2)n(C)c1=O	7.1	-	-	-	-	-	-	-
Oc1ccc(/C=N/N(c2ccccc2)c2ccccc2)c(O)c1O	10.4	-	-	-	-	113.0	-	-
Cc1nc(N2CCCCC2)[nH]c(=O)c1CN(C)N=O	-	-	.	.	.	.	.	.
Cc1c(-c2cccc(Cl)c2)nc2ccccc2c1C(=O)OC/C(O)=C(\C#N)c1nc2ccccc2[nH]1	-	.	-	-	-	-	.	.
CC1CCN(c2nc3c(c(=O)n(C)c(=O)n3C)n2CCSc2nc3ccccc3s2)CC1	-	-	-	-	-	-	.	.
CC(=O)NC(c1ccc(N(C)C)cc1)c1cc(Cl)c2cccnc2c1O (stereo not drawn)	6.6	-	.	.	.	.	6.9	-
Cn1c(SCC(=O)c2ccccc2)nnc1-c1ccncc1	-	-	-	-	-	-	.	.
Cc1cc(Br)ccc1NC(=O)CSc1nnc(CN2CCOCC2)n1C	10	-	-	-	-	-	-	-
O=C(NC1(O)C(=O)c2ccccc2C1=O)c1c(Cl)cccc1Cl	14	-	-	.	-	-	28	-	GFP quench DR=-
CCOC(=O)CCCCC(=O)c1[nH]c(=O)[nH]c1CN1CCOCC1	80	-	-	-	-	-	88	-	GFP quench DR=-
COc1cc(OC)c2c(c1O)OC(c1ccccc1)CC2=O (stereo not drawn)	16	-	-	-	-	-	9.2	-
COc1cccc(OC)c1OCCN1CCC(C(=O)NC(c2ccc3c(c2)OCO3)c2ccccn2)CC1 (stereo not drawn)	-	-	.	.	.	.	.	.
CCCCn1c(NS(=O)(=O)c2ccccc2)c(S(=O)(=O)c2ccc(C)cc2)c2nc3ccccc3nc21	22	-	-	-	-	-	11	-
CCCCC[C@@H]1C=C(C(=O)O)[C@H](c2ccc(C)cc2)N1S(=O)(=O)c1ccc(C)cc1	-	-	-	-	.	.	.	.
COc1ccccc1CC(NC(C)=O)C(=O)NC1CCN(S(=O)(=O)c2ccc(NC(C)=O)cc2)CC1 (stereo not drawn)	12.0	-	-	-	-	-	-	-
COC(=O)c1ccc(CSc2nnc(CNC(=O)COc3ccc(Cl)cc3)o2)o1	17.1	-	-	-	-	-	18.6	-	GFP quench DR=-
CC1=C(C(=O)N(C)C)CC(CC(=O)NC(c2ccccc2)c2ccccc2)C(=O)N1Cc1ccc(F)cc1 (stereo not drawn)	-	-	.	.	.	.	.	.
CCOC(=O)N1CCN(CCC(=O)Nc2ccc(C)c(Br)c2)CC1	5.6	-	-	-	-	-	-	-
CCOc1ccc(N(CC(=O)NC2CCCC2)C(=O)CCC(=O)Nc2nc(C)cs2)cc1	-	-	-	-	-	-	.	.
S=C(NCC1CCCO1)N1CCN(c2cccc(Cl)c2)CC1 (stereo not drawn)	-	-	-	-	-	-	.	.
CCOc1ccc(NS(=O)(=O)c2ccc(C(=O)N3CC(C)OC(C)C3)cc2)cc1 (stereo not drawn)	8.9	-	-	-	.	.	9.7	-
SMILES	Rin1-Abl PPI inh	Rpn11 inh	IDE inh	IDE act	TPT1 inhibitor	Calb FLC	Rin1-Abl confirm	GFP quench	others
O=c1c(O)c(-c2ccc(O)c(O)c2)oc2cc(O)ccc12	23	-	.	-	.	.	22	-	GFP quench DR=-
CC(=O)N1c2ccc(S(=O)(=O)NCC3CCC(C(=O)Nc4cccc(C)n4)CC3)cc2CC1C (stereo not drawn)	-	-	-	-	-	-	.	.
CC(=O)Nc1ccc(NC(=O)CSc2nnc(N)n2-c2ccccc2)cc1	-	-	.	-	.	.	.	.
COC(=O)c1ccc(CS(=O)(=O)c2ccc(C)cc2)o1	-	-	-	-	-	-	.	.
COc1ccccc1N(Cc1ccccc1)S(=O)(=O)c1cccc(C(=O)NC2CC(C)(C)NC(C)(C)C2)c1	-	-	-	-	-	-	.	.
COc1cc(C(C[N+](=O)[O-])c2c(N)n(C)c(=O)n(C)c2=O)ccc1O (stereo not drawn)	-	-	-	-	-	-	.	.
O=C(NC1CCSc2ccccc21)c1cc([N+](=O)[O-])ccc1N1CCOCC1 (stereo not drawn)	-	-	-	-	-	-	.	.
CC(=O)C1=C(C)NC(SCC(=O)c2ccc(F)cc2)=C(C#N)C1c1ccco1 (stereo not drawn)	-	-	-	-	-	-	.	.
COc1ccc(C2C3=C(CC(C)(C)CC3=O)Oc3ncn(CCO)c(=N)c32)cc1OC (stereo not drawn)	14	-	-	-	-	-	-	-
Cc1ccccc1C(=O)N1CCC(C(=O)Nc2ccc(S(=O)(=O)N3CCCCC3)cc2)CC1	12	-	-	-	-	-	7.8	-
C/C(=C\c1cccs1)C(=O)c1c(C)cc(C)[nH]c1=O	-	-	-	-	-	-	.	.
Cc1cc(C(=O)Nc2c[nH]c(=O)[nH]c2=O)ccc1[N+](=O)[O-]	10.1	-	-	-	-	-	-	-
COc1cc(/C=N/OCC(=O)NC2CCCCC2C)ccc1OCc1ccc(Cl)cc1 (stereo not drawn)	-	-	-	-	-	-	.	.
CCOc1ccccc1C=NNC(=O)C(=O)NN=Cc1ccccc1OCC	-	-	.	-	.	.	.	.
COc1cccc(N=C2SC(C(=O)Nc3ccc(F)cc3)CC(=O)N2C)c1 (stereo not drawn)	10	-	-	-	-	-	-	-
CN(CC(=O)Nc1cccc(F)c1)C(=O)c1ccc(OCc2ccccc2)cc1	12	-	-	-	.	.	-	-
COc1ccccc1OCc1ccc(C(=O)N2CCN(C(=O)c3ccco3)CC2)cc1	10	-	-	-	-	-	21	-	GFP quench DR=-
O=[N+]([O-])c1cc(Cl)ccc1Sc1cccc2cccnc12	-	-	-	-	-	-	.	.
c1ccc(-c2cn(-c3ccccc3)c3[n+]2CCCS3)cc1	-	-	-	-	-	-	.	.
O=C(CCC1CCCN(C(=O)C2(c3ccccc3)CC2)C1)N1CCN(c2ccccn2)CC1 (stereo not drawn)	10.0	-	-	-	-	-	-	-
CCOC(=O)c1[nH]c(=O)[nH]c1CSCCO	8.1	-	-	-	-	-	12.3	-
CCOc1ccc(N2C(=O)CSC2=S)cc1	-	-	-	-	-	-	.	.
CCOC(=O)C1=C(C)Nc2ccccc2N/C1=N\S(=O)(=O)c1ccccc1	-	-	.	-	.	.	.	.
CN=c1scc(-c2cccs2)n1/N=C/c1ccccc1O	-	-	-	-	-	-	.	.
COc1cccc(C(=O)Nc2cccc(SC)c2)c1	6.3	-	-	-	-	-	-	-
